Records with an inconclusive call do not appear. Active and inactive are the calls of the source. How the source made its calls: active means hit-call score of the fitted dose curve at least 0.9, where 1 is the maximum; inconclusive means response in the unintended direction; inactive means score below 0.9.
experiment: ATG_GAL4_TRANS: Attagene TRANS-FACTORIAL HepG2 Assay for GAL4 (Internal Marker) (AID 2282976); details: HepG2 Attagene TRANS GAL4 internal marker reporter
Protocol: ATG_TRANS is a cell-based, multiplexed-readout assay that uses HepG2, a human liver cell line, with measurements taken at 24 hours after chemical dosing in a 24-well plate.ATG_GAL4_TRANS is one of 30 assay component(s) measured or calculated from the ATG_TRANS assay. It is designed to make measurements of mRNA induction, a form of inducible reporter, as detected with fluorescence intensity signals by Reverse transcription polymerase chain reaction (RT-PCR) and Capillary electrophoresis technology.Data from the assay component ATG_GAL4_TRANS was analyzed into 1 assay endpoint. This assay endpoint, ATG_GAL4_TRANS, was analyzed in the positive analysis fitting direction relative to DMSO as the negative control and baseline of activity. Using a type of inducible reporter, measures of mRNA for gain-of-signal activity can be used to understand the background control at the transcription factor-level as they relate to the gene . Furthermore, this assay endpoint can be referred to as a secondary readout, because this assay has produced multiple assay endpoints where this one serves a background control function. To generalize the intended target to other relatable targets, this assay endpoint is annotated to the background measurement intended target family, where the subfamily is baseline control.
Human liver HepG2 cells are transiently transfected with multiple reporter transcription units (MRTUs) in 6-well plates using FuGene 6 reagent (Roche; 3 ml FuGene/1 mg DNA). The MRTU constructs are regulated by a cis-regulating element (promoter). […] A major difference between the CIS and TRANS system is that in CIS activities of endogenous TFs are measured, whereas the TRANS assay evaluates changes in activities of exogenous, chimeric NR-Gal4 proteins. […] At the end of 24 hour incubation, total RNA was isolated using TriZol reagent (Invitrogen). The isolated RNA is then reverse-transcribed using oligo(dT) primer and Mo-MLV reverse transcriptase (Invitrogen) with DNAse I (Ambion) treatment for 30 min. The one-tenth of the produced cDNA was amplified by PCR using Taq DNA polymerase (Invitrogen) and two reporter sequence-specific primers. The PCR products were fluorescently labeled by primer extension with 6-arboxyfluorescein (6-FAM) 5'-labeled reporter sequence-specific primer (2 min at 95 C, 20 s at 68 C and 10 min at 72 C) and these products were digested with 5U of HpaI (New England Biolabs) for 2h at 37 C. The fragments were purified using Qiaquick PCR columns (Qiagen), analyzed on an ABI 3130xL genetic analyzer (Applied Biosystems) with peak positions identified by using a set of X-rhodamine (ROX)-labeled MapMarker1000 molecular weight standards (BioVentures). The raw capillary electrophoresis data was processed using Attagraph software (Attagene).

Question: For `CC1(C)[C@@H]2CC[C@@]1(C)[C@H](O)C2`, which outcome is on record?
Answer: The outcome was “inactive”.

Question: Which outcome does the source give for `CCCC/C=C\CCCCCCCCCC=O` here?
Answer: The outcome was “inactive”.

Question: For `COC(C(=O)O)c1ccccc1` (stereo not given), which outcome is on record?
Answer: Its outcome is “inactive”.

Question: With `CC(C)[C@H]1CC[C@@H](C)CC1=O` as the compound, how does the outcome read?
Answer: The outcome was “inactive”.

Question: With `CCO[Si](CCCS)(OCC)OCC` as the compound, how does the outcome read?
Answer: The outcome was “inactive”.

Question: With `N#Cc1ccccc1` as the compound, how does the outcome read?
Answer: The outcome was “inactive”.

Question: Which outcome does the source give for `NCCCCCCN` here?
Answer: Its outcome is “inactive”.

Question: For `CCCCN`, which outcome is on record?
Answer: Its outcome is “inactive”.

Question: With `CC(=O)Nc1ccc(CC(=O)O)cc1` as the compound, how does the outcome read?
Answer: Its outcome is “inactive”.

Question: For `OC[C@H]1O[C@H](O[C@]2(CCl)O[C@H](CCl)[C@@H](O)[C@@H]2O)[C@H](O)[C@@H](O)[C@H]1Cl`, which outcome is on record?
Answer: The outcome was “inactive”.

Question: For `CCCCCCCCC`, which outcome is on record?
Answer: The outcome was “inactive”.

Question: Which outcome does the source give for `Cc1c(N(C)C)c(=O)n(-c2ccccc2)n1C` here?
Answer: The outcome was “inactive”.

Question: For `O=C(O)c1cn(C2CC2)c2cc(N3CCNCC3)c(F)cc2c1=O`, which outcome is on record?
Answer: The outcome was “inactive”.

Question: For `COc1cc(C)cc(O)c1`, which outcome is on record?
Answer: The outcome was “inactive”.

Question: With `COc1ccc(Cl)cc1C` as the compound, how does the outcome read?
Answer: Its outcome is “inactive”.

Question: For `C=COCCOCCOCCOC=C`, which outcome is on record?
Answer: Its outcome is “inactive”.

Question: For `CC(CCO)CCCC(C)(C)O` (stereo not given), which outcome is on record?
Answer: The outcome was “inactive”.

Question: With `CC(=O)OCC=Cc1ccccc1` as the compound, how does the outcome read?
Answer: The outcome was “inactive”.

Question: For `OC1C(O)C(O)C(O)C(O)C1O` (stereo not given), which outcome is on record?
Answer: The outcome was “inactive”.

Question: For `CC(C)=CCO`, which outcome is on record?
Answer: The outcome was “inactive”.

Question: For `Cc1ccc(C=O)cc1`, which outcome is on record?
Answer: The outcome was “inactive”.

Question: For `Clc1cccc(Cl)n1`, which outcome is on record?
Answer: The outcome was “inactive”.

Question: With `O=C1OC2(c3cc(Br)c(O)c(Br)c3Oc3c2cc(Br)c(O)c3Br)c2c(Cl)c(Cl)c(Cl)c(Cl)c21` as the compound, how does the outcome read?
Answer: The outcome was “inactive”.

Question: Which outcome does the source give for `CC[C@]12CCCN3CCc4c(n(c5ccccc45)[C@@](O)(C(=O)OC)C1)[C@@H]32` here?
Answer: Its outcome is “inactive”.

Question: With `C=C(C)[C@@H]1CC[C@@H](C)C[C@@H]1O` as the compound, how does the outcome read?
Answer: Its outcome is “inactive”.

Question: For `C=CC(=O)OCCn1c(=O)n(CCOC(=O)C=C)c(=O)n(CCOC(=O)C=C)c1=O`, which outcome is on record?
Answer: Its outcome is “inactive”.

Question: With `O=C(OCc1ccccc1)C(=O)OCc1ccccc1` as the compound, how does the outcome read?
Answer: The outcome was “inactive”.

Question: With `CN(C)c1ccc(O)c2c1C[C@H]1C[C@H]3[C@H](N(C)C)C(=O)C(C(N)=O)=C(O)[C@@]3(O)C(=O)C1=C2O` as the compound, how does the outcome read?
Answer: The outcome was “inactive”.

Question: For `COC(=O)c1ccc(C)cc1`, which outcome is on record?
Answer: Its outcome is “inactive”.

Question: Which outcome does the source give for `CCCC(=O)c1cc(O)c(O)cc1O` here?
Answer: The outcome was “inactive”.

Question: For `CC(=O)O[C@]1(C(C)=O)CC[C@H]2[C@@H]3C[C@H](C)C4=CC(=O)CC[C@]4(C)[C@H]3CC[C@@]21C`, which outcome is on record?
Answer: The outcome was “inactive”.

Question: For `CCCCCCCCCCCCN`, which outcome is on record?
Answer: The outcome was “inactive”.

Question: With `O=C[C@@H](O)[C@H](O)[C@H](O)CO` as the compound, how does the outcome read?
Answer: The outcome was “inactive”.

Question: With `OCc1cccnc1` as the compound, how does the outcome read?
Answer: Its outcome is “inactive”.

Question: With `O=C1CCCCCCCCCCCCCCO1` as the compound, how does the outcome read?
Answer: Its outcome is “inactive”.

Question: For `CCCCCCCCCCCCCCCC(=O)OC[C@H](O)[C@H]1OC(=O)C(O)=C1O`, which outcome is on record?
Answer: Its outcome is “inactive”.

Question: For `O=C(O)CCSCCC(=O)O`, which outcome is on record?
Answer: Its outcome is “inactive”.

Question: With `O=C(Cl)c1cccc(C(=O)Cl)c1` as the compound, how does the outcome read?
Answer: The outcome was “inactive”.

Question: Which outcome does the source give for `CSc1nnc(C(C)(C)C)c(=O)[nH]1` here?
Answer: Its outcome is “inactive”.

Question: Which outcome does the source give for `CCCCO` here?
Answer: Its outcome is “inactive”.

Reference: PubChem BioAssay (EPA / NIEHS)
